Laboratory results published in the supplement of paper PMC11624193, “Coupling cellular drug-target engagement to downstream pharmacology with CeTEAM” (Nature Communications, 2024).
Values joined by “and” are separate entries in the source; they are usually repeats but may differ in a detail not shown here. Equal entries are not always repeated. Structures can show the parent of a compound that is named as a salt. ± gives the standard deviation of the averaged measurements.

What follows are compounds tested against PARP1 L713F-nLuc biosensor (HCT116) (UniProt P09874) (assay: PARP1 L713F-nLuc/akaLuc ratio relative to DMSO control (biosensor stabilization) (fold change); higher = more PARP1 biosensor stabilization (target engagement / stabilizer), active = hit call of the paper). Details: stock concentration (mM; final µM = stock mM x 1): 10; 24 h;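 active = log2 fold change beyond 2 SD from the library mean after excluding viability outliers; inactive = within 2 SD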.
PARP1 L713F-nLuc biosensor (HCT116), sequence (P09874 whole entry L713F, looked up): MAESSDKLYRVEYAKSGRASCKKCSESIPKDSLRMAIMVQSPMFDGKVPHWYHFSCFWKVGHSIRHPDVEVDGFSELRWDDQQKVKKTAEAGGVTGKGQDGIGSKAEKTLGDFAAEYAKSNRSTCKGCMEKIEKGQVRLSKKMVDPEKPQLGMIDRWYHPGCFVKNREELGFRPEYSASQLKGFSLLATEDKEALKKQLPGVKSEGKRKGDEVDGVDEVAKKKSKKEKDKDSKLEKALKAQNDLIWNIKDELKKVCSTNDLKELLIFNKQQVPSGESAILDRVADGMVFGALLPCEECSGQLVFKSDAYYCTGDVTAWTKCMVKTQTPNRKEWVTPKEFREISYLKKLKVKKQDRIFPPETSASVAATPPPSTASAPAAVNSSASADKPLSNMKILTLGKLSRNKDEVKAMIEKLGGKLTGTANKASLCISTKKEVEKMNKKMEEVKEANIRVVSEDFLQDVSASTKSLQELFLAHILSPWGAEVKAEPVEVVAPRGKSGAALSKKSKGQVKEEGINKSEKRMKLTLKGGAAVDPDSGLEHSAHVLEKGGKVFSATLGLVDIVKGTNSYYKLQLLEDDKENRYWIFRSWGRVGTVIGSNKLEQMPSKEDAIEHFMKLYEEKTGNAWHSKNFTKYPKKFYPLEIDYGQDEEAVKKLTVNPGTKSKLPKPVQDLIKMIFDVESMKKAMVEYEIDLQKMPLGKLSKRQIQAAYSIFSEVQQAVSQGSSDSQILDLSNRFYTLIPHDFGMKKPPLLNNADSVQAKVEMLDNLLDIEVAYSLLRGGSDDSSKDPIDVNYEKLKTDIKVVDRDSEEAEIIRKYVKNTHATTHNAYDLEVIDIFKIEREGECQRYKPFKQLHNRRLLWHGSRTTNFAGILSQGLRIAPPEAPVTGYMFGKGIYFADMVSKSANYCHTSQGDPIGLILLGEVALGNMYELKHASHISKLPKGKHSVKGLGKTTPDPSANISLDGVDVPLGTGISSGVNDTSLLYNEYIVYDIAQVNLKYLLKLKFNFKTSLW
For `Clc1ccc(Nc2nnc(Cc3ccncc3)c3ccccc23)cc1` [Vatalanib (PTK787) 2HCl], the “PARP1 L713F-nLuc/akaLuc ratio” value was 0.831 (inactive). For `CN(C)[C@H]1CN(C2CCc3cccc(F)c32)C[C@@H]1c1ccc(N2CCN(S(C)(=O)=O)CC2)cc1` (stereo partly drawn), the “PARP1 L713F-nLuc/akaLuc ratio” value was 4.18 (active). `CN1CCCN(C(=O)c2cccc(-c3ccc(/C=C4/C(=O)Nc5ccc(Cl)cc54)o3)c2)CC1` was tested, and the “PARP1 L713F-nLuc/akaLuc ratio” value was 0.758 (inactive). In the case of `CCOC(=O)NCCCC(=O)NCCc1ccccc1` [Santacruzamate A], the “PARP1 L713F-nLuc/akaLuc ratio” value is reported as 0.97 (inactive). For `COC1CCN(C(=O)c2cc(Cc3n[nH]c(=O)c4ccccc34)ccc2F)CC1`, the “PARP1 L713F-nLuc/akaLuc ratio” value was 7.52 (active). For `O=C(Nc1c[nH]nc1-c1nc2ccc(CN3CCOCC3)cc2[nH]1)NC1CC1`, the “PARP1 L713F-nLuc/akaLuc ratio” value was 2.07 ± 0.91. `N#Cc1cc2cc(CN3CCC(Nc4ncnc5sc(CC(F)(F)F)cc45)CC3)c(O)cc2n1Cc1cn[nH]c1` was tested, and the “PARP1 L713F-nLuc/akaLuc ratio” value was 0.315 (active). `COc1cc(Nc2ncc3c(n2)-c2ccc(Cl)cc2C(c2c(F)cccc2OC)=NC3)ccc1C(=O)O` [Alisertib (MLN8237)] was tested, and the “PARP1 L713F-nLuc/akaLuc ratio” value was 1.12 (inactive). For `CN(C)C[C@@H]1CCn2cc(c3ccccc32)C2=C(C(=O)NC2=O)c2cn(c3ccccc23)CCO1` [Ruboxistaurin (hydrochloride)], the “PARP1 L713F-nLuc/akaLuc ratio” value was 0.778 (inactive). With `N#CC1(c2ccc(NC(=O)c3cccnc3NCc3ccncc3)cc2)CCCC1` the “PARP1 L713F-nLuc/akaLuc ratio” value was 0.967 (inactive). With `Cc1ccc(-n2nc(C(C)(C)C)cc2NC(=O)Nc2ccc(OCCN3CCOCC3)c3ccccc23)cc1` [Doramapimod (BIRB 796)] the “PARP1 L713F-nLuc/akaLuc ratio” value was 0.671 (inactive). With `Nc1nc(OCc2cc(Br)cs2)c2ncn(CCCCCCCCO[C@@H]3O[C@H](CO)[C@@H](O)[C@H](O)[C@H]3O)c2n1` [O6BTG-octylglucoside] the “PARP1 L713F-nLuc/akaLuc ratio” value was 0.863 (inactive). `CCOC(=O)c1cnc(NC2(c3ccccc3)CC2)nc1` was tested, and the “PARP1 L713F-nLuc/akaLuc ratio” value was 0.982 (inactive). For `COc1cc(/C=C/C(=O)O[C@H]2CC[C@]34C[C@]35CC[C@]3(C)[C@@H]([C@H](C)CCC=C(C)C)CC[C@@]3(C)[C@@H]5CC[C@H]4C2(C)C)ccc1O` [γ-Oryzanol], the “PARP1 L713F-nLuc/akaLuc ratio” value was 1.11 (inactive). In the case of `COc1cc(N2CCC(N3CCN(C)CC3)CC2)ccc1Nc1ncnc(Nc2ccccc2S(=O)(=O)C(C)C)n1`, the “PARP1 L713F-nLuc/akaLuc ratio” value is reported as 0.97 (inactive). For `COc1cccc2c1c(O)c(C(=O)N(C)c1ccc(C(F)(F)F)cc1)c(=O)n2C` [Tasquinimod], the “PARP1 L713F-nLuc/akaLuc ratio” value was 1.12 (inactive). For `COc1cc(C(=O)Nc2ccccc2-c2cn3c(CN4CCNCC4)csc3n2)cc(OC)c1OC`, the “PARP1 L713F-nLuc/akaLuc ratio” value was 0.569 (inactive). `O=c1[nH]c(=O)n([C@H]2C[C@H](O)[C@@H](CO)O2)cc1F` [Floxuridine] was tested, and the “PARP1 L713F-nLuc/akaLuc ratio” value was 0.549 (inactive). `O=C(Nc1cccc(Cl)c1)Nc1ncc(CCNc2ncnc3ccsc23)s1` [SNS-314 (mesylate)] was tested, and the “PARP1 L713F-nLuc/akaLuc ratio” value was 1.11 (inactive). `Nc1cc(F)ccc1NC(=O)/C=C/c1cnn(C/C=C/c2ccccc2)c1` was tested, and the “PARP1 L713F-nLuc/akaLuc ratio” value was 0.76 (inactive) and 0.99 (inactive). `Cn1c(Nc2ccc(C(F)(F)F)cc2)nc2cc(Oc3ccnc(-c4ncc(C(F)(F)F)[nH]4)c3)ccc21` was tested, and the “PARP1 L713F-nLuc/akaLuc ratio” value was 0.546 (inactive). `CCOC(=O)CCNc1cc(N2CCc3ccccc3CC2)nc(-c2ccccn2)n1` was tested, and the “PARP1 L713F-nLuc/akaLuc ratio” value was 0.586 (inactive). With `Cc1nn(C)cc1-c1nc2c(N3CCN(Cc4ccc(Cl)cc4)CC3)c(Cl)cnc2[nH]1` the “PARP1 L713F-nLuc/akaLuc ratio” value was 0.979 (inactive). For `Cc1cc(-c2ncc(CC(=O)Nc3ccc(-c4cnccn4)cn3)cc2C)ccn1`, the “PARP1 L713F-nLuc/akaLuc ratio” value was 1.03 (inactive). For `CCS(=O)(=O)N1CC(CC#N)(n2cc(-c3ncnc4[nH]ccc34)cn2)C1` [Baricitinib], the “PARP1 L713F-nLuc/akaLuc ratio” value was 0.881 (inactive). For `CC(C)(Oc1ccc(Cl)cc1)C(=O)Nc1ccc(OCc2ccc(C#N)cc2)cc1` [AMPK activator 4], the “PARP1 L713F-nLuc/akaLuc ratio” value was 1.2 (inactive). With `Cc1nc(F)ccc1-c1cc(Cn2ccn(C)c2=N)cc(C(=O)NCc2ccc(Cl)c(Cl)c2)c1` the “PARP1 L713F-nLuc/akaLuc ratio” value was 0.928 (inactive). `Clc1ccc(C(c2ccccc2Cl)C(Cl)Cl)cc1` (stereo not drawn) [Mitotane] was tested, and the “PARP1 L713F-nLuc/akaLuc ratio” value was 0.67 (inactive).
